# From ChEMBL document CHEMBL3988442, “University of Dundee, Small-Polar-MMV Screening Library” (2021)
# Among all 48,000 compounds or so, about 13,000 (27%) showed an effect of 50% or more. The list shows a part of the results.
# Tested on: Wolbachia pipientis
# Experiment: Anti-Wolbachia Cell-Based Screen
# Assay type: functional
# Design: scale not given: in the data most compounds retested in dose-response had high values
# Conditions: 5 µM
row,SMILES,Percent Effect [%]
1,CCN(CC)CC1CN(Cc2nccs2)Cc2nccn2C1.O=C(O)C(F)(F)F.O=C(O)C(F)(F)F (centres undefined),-6.3
2,O=C(c1ccoc1)N1CCO[C@]2(CCC[C@@H]2COCc2ccncc2)C1,-6.569
3,O=C(O)C(F)(F)F.O=C(c1ccco1)N1CC[C@@H]2CN(C3CCOCC3)CCO[C@@H]2C1,107.9
4,N[C@H]1CN(C(=O)c2ccc(CO)cc2)C[C@@H]1C1CC1,-11.41
5,CC(C)Cn1c2c(ccc1=O)CC(N)CC2 (centres undefined),-23.17
6,CN1CCC(NC(=O)c2cc(F)cc(Cl)c2O)C1=O (centres undefined),115.3
7,Cc1nc(C)n(CC2CCCCN2Cc2nc3ccccc3o2)n1 (centres undefined),96.27
8,CSCC(CCO)NC(=O)Nc1cc(C)ccc1C (centres undefined),-5.082
9,Cc1noc2nc(C3CC3)c(Cl)c(C(=O)O)c12,111.5
10,CC(C)c1nccn1C1CCCN(C(=O)c2ccnc(N(C)C)c2)C1 (centres undefined),-0.8202
11,CCCOC(=O)NCCC1CN(c2cnn(C)c(=O)c2)CCO1 (centres undefined),96.42
12,Cc1nc(C2CCCN(C(=O)CO)C2)cc(N2CCOCC2)n1 (centres undefined),-8.444
13,CCc1nc(C(=O)N2CCCC2)nn1-c1ccccc1Cl,13.32
14,COc1ccccc1Oc1ncccc1CNC(=O)C(C)N1CCCC1 (centres undefined),-2.64
15,Cn1ccc(CN2CCC(c3ccccc3)CC2)cc1=O,1.288
16,COC(=O)CN(C(=O)c1ccc(Cl)cn1)c1cccc(F)c1,-0.7063
17,NC(=O)C1CCN(C(=O)c2ccc(Cn3cc(Br)cn3)cc2)CC1,-10.39
18,C=C(C)CN1CCC(NC(=O)Nc2cc(C(N)=O)ccc2OC)CC1,-10.13
19,Cc1cccc(-c2c[nH]c(C3CCCN3)n2)c1.Cl.Cl (centres undefined),-28.51
20,CC(=O)Nc1ccc(S(=O)(=O)Nc2c(F)cccc2F)cc1,12.85
21,CCCNC(=O)N1CCc2ccc(S(=O)(=O)N3CCN(C)CC3)cc2C1,-8.252
22,Cc1c[nH]nc1C1CCCN(C(=O)c2c(C)noc2C)C1 (centres undefined),107
23,Cc1ccc(CN2CCCn3c(nc(Cn4cncn4)cc3=O)C2)s1,-3.936
24,CCOc1cccc(CNC(=O)NCC(O)c2cccc(F)c2)c1 (centres undefined),5.413
25,Cc1c(C(=O)NS(=O)(=O)c2ccsc2)cnn1CC(C)C,9.8
26,Cc1cncc(C(=O)N2CCC(Cn3cc(-c4ccsc4)nn3)CC2)c1,-0.4456
27,NC(=O)C1CCN(C(=O)c2ccn(-c3ccc(F)cc3)n2)C1 (centres undefined),-7.383
28,CN(C)c1cc(C(=O)N2CCCN(Cc3nccn3C)CC2)ccn1,107
29,CN(C)CC1(O)CCN(S(=O)(=O)c2ccc(F)cc2)C1 (centres undefined),-17.25
